Holding throughout (assay): log2 fold change, soluble protein after heating vs DMSO (PISA); higher = thermal stabilisation; K562 cells, 10 uM, 30 min; active = over 0.2 and 3.5 SD of the protein, either way, in both replicates (recomputed)
Compound in assay [1]: COC1=CC=C(C=C1)CN2C=CC3=C2C=C(C=C3)C(=O)NO
In short, it runs like this:
(§1)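 K562 cells at 2×10^6 cells/mL were treated for 30 min with 10 μM compound, and aliquots were heated for 3 min over 48°C-58°C before pooling. Extraction used PBS with 0.5% NP-40 at 4°C, and soluble protein was the supernatant after 21,000xg for 90 min, measured by TMTpro 16plex LC-MS/MS with channel sums equalised. Thermal stability values, relative to control samples and from duplicates, are log2 fold changes.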

Compound in assay [2]: CON(C)C(=O)N1N=C(c2cc(F)ccc2F)S[C@@]1(CCCN)c1ccccc1 [filanesib]
In short, it runs like this: as §1

Compound in assay [3]: CO[C@H]1C[C@@H]2CC[C@@H](C)[C@@](O)(O2)C(=O)C(=O)N2CCCC[C@H]2C(=O)O[C@H]([C@H](C)C[C@@H]2CC[C@H](n3cnnn3)[C@H](OC)C2)CC(=O)[C@H](C)/C=C(\C)[C@@H](O)[C@@H](OC)C(=O)[C@H](C)C[C@H](C)/C=C/C=C/C=C/1C [zotarolimus]
In short, it runs like this:
as §1

Compound in assay [4]: COc1cc(C(=O)O)ccc1NC(=O)[C@@H]1N[C@@H](CC(C)(C)C)[C@](C#N)(c2ccc(Cl)cc2F)[C@H]1c1cccc(Cl)c1F [idasanutlin]
The procedure, abridged:
as §1

Compound in assay [5]: COc1cc(Nc2ncc3c(n2)-c2ccc(Cl)cc2C(c2c(F)cccc2OC)=NC3)ccc1C(=O)O [alisertib]
The procedure, abridged:
as §1

Compound in assay [6]: COc1cc2nc(-c3cc(F)ccc3O)nc(N[C@@H]3CNC[C@H]3C(C)(C)O)c2cc1OC
The procedure, abridged: as §1

Compound in assay [7]: COc1cc2ncnc(Nc3ccc(F)c(Cl)c3)c2cc1OCCCN1CCOCC1 [gefitinib]
In short, it runs like this: as §1

Compound in assay [8]: COc1cccc2cc(-c3nc([C@H]4CC[C@H](C(=O)O)CC4)n4ncnc(N)c34)[nH]c12
The procedure, abridged:
as §1

Compound in assay [9]: CS(=O)(=O)CCNCc1ccc(-c2ccc3ncnc(Nc4ccc(OCc5cccc(F)c5)c(Cl)c4)c3c2)o1 [lapatinib]
In short, it runs like this:
as §1

Compound in assay [10]: CS(=O)(=O)N1CCN(Cc2cc3nc(-c4cccc5[nH]ncc45)nc(N4CCOCC4)c3s2)CC1 [pictilisib]
In short, it runs like this:
as §1

The values that follow come from the supplement of paper PMC10849652.

Of roughly 7,900 targets only a part is listed; those with a hit were picked by preference. About 0.6% of all pairs of compound and target were hits. A number with no mark means an inactive call.

Chain of UniProt P55795 (P55795 whole entry, looked up): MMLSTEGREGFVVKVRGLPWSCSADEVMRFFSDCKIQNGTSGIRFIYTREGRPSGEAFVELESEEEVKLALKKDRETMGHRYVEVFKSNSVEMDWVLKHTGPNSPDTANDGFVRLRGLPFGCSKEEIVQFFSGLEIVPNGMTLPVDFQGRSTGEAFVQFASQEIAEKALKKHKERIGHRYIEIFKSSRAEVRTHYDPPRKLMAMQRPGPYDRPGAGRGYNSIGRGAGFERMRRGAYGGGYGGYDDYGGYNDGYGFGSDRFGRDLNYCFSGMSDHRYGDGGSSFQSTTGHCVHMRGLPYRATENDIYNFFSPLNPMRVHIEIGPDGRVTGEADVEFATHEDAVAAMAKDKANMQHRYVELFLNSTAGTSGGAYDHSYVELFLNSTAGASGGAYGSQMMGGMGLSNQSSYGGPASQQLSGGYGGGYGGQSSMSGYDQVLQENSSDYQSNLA
Chain of UniProt Q8IWJ2 (Q8IWJ2 whole entry, looked up): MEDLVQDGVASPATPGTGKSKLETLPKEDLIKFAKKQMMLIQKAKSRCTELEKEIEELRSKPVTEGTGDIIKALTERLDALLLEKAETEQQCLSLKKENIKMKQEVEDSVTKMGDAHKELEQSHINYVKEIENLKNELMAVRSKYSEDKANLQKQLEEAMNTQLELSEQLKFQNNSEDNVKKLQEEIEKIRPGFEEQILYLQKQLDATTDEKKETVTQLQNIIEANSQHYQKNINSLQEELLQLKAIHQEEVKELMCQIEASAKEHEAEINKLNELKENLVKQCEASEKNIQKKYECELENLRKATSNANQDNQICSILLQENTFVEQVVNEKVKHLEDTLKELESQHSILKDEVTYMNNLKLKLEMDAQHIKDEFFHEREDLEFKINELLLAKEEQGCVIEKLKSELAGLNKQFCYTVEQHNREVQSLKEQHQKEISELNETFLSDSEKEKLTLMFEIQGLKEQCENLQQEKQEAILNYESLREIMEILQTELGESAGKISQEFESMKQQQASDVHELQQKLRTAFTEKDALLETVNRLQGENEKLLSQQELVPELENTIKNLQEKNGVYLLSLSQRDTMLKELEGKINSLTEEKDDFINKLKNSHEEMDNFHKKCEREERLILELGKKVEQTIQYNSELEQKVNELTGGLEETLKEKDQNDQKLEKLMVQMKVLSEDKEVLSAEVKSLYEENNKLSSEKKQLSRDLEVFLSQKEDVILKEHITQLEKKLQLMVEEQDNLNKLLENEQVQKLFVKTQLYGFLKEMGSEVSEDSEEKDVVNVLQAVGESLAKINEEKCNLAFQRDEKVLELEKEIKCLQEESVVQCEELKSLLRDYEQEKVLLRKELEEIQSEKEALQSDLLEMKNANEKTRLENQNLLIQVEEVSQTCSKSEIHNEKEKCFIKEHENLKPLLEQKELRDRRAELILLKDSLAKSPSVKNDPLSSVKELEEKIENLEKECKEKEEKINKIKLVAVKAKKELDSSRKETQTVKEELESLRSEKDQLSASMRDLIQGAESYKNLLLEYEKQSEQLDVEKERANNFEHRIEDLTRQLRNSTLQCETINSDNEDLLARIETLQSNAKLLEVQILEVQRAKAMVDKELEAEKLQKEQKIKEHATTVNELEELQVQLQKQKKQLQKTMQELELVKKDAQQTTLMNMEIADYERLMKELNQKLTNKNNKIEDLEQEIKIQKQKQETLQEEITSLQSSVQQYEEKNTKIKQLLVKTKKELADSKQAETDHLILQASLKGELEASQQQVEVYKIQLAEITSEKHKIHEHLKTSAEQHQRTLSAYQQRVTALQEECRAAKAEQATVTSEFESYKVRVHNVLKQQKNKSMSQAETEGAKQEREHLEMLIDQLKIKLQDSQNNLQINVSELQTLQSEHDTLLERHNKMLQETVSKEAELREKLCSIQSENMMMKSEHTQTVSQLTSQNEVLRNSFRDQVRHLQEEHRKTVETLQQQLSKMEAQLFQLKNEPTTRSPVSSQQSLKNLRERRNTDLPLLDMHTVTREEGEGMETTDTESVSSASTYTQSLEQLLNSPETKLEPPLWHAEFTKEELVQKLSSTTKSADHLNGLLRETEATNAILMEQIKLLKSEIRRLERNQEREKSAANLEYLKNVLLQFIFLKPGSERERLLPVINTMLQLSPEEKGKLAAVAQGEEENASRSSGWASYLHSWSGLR
Chain of UniProt Q9Y3D6 (Q9Y3D6 whole entry, looked up): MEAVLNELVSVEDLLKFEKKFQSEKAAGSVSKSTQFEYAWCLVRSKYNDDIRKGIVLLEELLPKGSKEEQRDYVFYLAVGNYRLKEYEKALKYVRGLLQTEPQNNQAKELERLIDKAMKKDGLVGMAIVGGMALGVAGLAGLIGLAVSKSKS
Chain of UniProt P52789 (P52789 whole entry, looked up): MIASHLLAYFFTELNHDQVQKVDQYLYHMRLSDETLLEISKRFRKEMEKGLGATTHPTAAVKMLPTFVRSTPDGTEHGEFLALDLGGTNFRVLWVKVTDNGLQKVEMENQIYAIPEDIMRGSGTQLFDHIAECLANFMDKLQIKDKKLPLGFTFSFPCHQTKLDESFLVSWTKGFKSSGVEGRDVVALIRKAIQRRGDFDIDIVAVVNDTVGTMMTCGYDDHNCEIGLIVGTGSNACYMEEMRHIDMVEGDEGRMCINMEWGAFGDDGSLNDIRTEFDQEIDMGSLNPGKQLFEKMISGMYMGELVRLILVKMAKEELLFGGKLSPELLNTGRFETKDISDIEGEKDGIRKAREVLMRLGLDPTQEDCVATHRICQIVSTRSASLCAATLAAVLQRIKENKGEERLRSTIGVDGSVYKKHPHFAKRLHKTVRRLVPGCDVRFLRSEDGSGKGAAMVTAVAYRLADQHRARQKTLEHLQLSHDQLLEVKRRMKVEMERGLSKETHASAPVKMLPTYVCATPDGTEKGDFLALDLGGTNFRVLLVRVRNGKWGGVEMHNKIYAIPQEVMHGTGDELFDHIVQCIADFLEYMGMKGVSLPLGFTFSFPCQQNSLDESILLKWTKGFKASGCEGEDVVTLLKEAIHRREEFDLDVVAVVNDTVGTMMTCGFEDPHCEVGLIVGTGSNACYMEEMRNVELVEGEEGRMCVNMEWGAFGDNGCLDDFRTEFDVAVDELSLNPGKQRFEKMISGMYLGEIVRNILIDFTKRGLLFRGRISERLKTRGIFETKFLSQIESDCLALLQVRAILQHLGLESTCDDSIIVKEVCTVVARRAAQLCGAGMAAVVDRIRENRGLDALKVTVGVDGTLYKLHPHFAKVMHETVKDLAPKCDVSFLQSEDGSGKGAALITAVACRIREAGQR
Chain of UniProt Q92522 (Q92522 whole entry, looked up): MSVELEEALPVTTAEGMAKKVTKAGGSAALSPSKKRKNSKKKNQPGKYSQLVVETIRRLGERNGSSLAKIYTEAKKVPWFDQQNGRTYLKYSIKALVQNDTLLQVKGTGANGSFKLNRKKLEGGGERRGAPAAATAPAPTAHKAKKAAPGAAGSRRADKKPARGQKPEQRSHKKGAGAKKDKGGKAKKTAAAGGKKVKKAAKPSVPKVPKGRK
Chain of UniProt P49840 (P49840 whole entry, looked up): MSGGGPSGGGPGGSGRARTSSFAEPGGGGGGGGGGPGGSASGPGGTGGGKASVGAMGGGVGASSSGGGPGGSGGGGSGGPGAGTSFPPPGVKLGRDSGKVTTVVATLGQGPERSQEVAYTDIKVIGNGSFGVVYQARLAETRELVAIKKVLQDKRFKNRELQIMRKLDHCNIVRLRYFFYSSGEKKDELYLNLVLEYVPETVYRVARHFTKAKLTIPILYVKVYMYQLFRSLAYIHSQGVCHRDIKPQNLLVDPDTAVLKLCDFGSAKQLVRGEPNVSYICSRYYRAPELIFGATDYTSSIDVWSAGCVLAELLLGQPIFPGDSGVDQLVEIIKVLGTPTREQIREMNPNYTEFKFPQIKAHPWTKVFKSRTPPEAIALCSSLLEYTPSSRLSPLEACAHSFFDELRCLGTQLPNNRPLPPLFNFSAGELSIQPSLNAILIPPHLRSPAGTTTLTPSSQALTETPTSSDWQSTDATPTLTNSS
Chain of UniProt P63218 (P63218 whole entry, looked up): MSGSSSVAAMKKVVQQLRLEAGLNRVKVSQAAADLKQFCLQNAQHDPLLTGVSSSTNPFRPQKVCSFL
Chain of UniProt P15976 (P15976 whole entry, looked up): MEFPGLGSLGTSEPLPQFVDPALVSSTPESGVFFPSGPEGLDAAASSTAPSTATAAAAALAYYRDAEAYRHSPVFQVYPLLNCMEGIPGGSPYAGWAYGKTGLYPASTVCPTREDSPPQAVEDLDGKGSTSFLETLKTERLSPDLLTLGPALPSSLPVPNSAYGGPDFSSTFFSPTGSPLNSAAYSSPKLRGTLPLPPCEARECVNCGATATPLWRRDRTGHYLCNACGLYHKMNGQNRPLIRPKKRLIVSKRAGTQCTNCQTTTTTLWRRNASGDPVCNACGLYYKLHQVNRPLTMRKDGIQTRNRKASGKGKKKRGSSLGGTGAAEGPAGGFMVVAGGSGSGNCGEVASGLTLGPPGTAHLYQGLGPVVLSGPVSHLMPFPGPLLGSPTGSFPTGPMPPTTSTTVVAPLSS
Chain of UniProt P11142 (P11142 whole entry, looked up): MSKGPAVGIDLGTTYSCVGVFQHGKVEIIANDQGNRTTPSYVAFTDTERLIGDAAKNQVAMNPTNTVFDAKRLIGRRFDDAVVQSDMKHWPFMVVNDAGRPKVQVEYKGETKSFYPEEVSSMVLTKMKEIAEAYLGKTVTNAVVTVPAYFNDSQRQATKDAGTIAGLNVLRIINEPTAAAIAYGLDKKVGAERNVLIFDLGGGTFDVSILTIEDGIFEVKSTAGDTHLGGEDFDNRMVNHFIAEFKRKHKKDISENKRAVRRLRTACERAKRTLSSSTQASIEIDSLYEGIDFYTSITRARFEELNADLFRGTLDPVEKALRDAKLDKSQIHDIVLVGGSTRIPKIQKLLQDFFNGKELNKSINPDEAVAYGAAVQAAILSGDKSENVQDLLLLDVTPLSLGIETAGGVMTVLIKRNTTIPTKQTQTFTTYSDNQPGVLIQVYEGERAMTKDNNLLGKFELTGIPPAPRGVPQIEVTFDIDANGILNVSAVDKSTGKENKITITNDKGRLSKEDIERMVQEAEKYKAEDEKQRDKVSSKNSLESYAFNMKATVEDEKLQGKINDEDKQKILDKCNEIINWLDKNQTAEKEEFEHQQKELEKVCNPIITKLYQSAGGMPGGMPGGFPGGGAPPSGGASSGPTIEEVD

As to HK2 (UniProt P52789), the log2 fold change in [1] was 0.035; in assay [2] it was 0.031; in assay [3] it was 0.03; in assay [4], -0.064; in [5], -0.124; in assay [6], 0.097. Also, the log2 fold change in [7] is -0.07; in [8], 0.005; in assay [9], -0.206; in assay [10] it was -0.353 (active).
In the case of GCC2 (UniProt Q8IWJ2), the log2 fold change was -0.037 in [1]; 0.137 in [2]; 0.074 in assay [3]; 0.065 in assay [4]; -0.046 in assay [5]; -0.037 in [6]. In addition, the log2 fold change in assay [7] is 0.024; in assay [8], -0.11; in assay [9], 0.056; in [10], 0.014.
Regarding FIS1 (UniProt Q9Y3D6), the log2 fold change in [1] is -0.016; in [2] it was -0.008; in assay [3], 0.153; in assay [4], -0.047; in [5] it was -0.034; in [6], 0.061. Moreover, the log2 fold change in assay [7] is -0.025; in assay [8] it was 0.069; in assay [9] it was 0.008; in assay [10] it was 0.071.
In the case of GSK3A (UniProt P49840), the log2 fold change in [1] was -0.028; in assay [2], -0.087; in assay [3] it was -0.029; in assay [4], -0.107; in assay [5], 0.051; in [6], 0.088. For the same target, the log2 fold change in [7] is -0.008; in [8], 0.045; in assay [9], -0.016; in assay [10], 0.188.
H1FX (UniProt Q92522): the log2 fold change in assay [1] is -0.116; in assay [2], 0.112; in assay [3], 0.049; in [4] it was 0.161; in assay [5], -0.147; in assay [6], 0.033. Also, the log2 fold change in [7] is -0.044; in assay [8], -0.24; in assay [9], 0.133; in assay [10], -0.134.
Turning to HPCAL1 (UniProt P37235), the log2 fold change in assay [1] is -0.085; in assay [2], -0.128; in assay [3], -0.017; in assay [4], -0.062; in [5], 0.002; in assay [6] it was -0.012. Besides, the log2 fold change in [7] was -0.021; in [8] it was 0.06; in assay [9], -0.027; in assay [10], 0.013.
HSPA8 (UniProt P11142): the log2 fold change in assay [1] was -0.008; in assay [2], -0.035; in [3], 0.005; in [4], 0.018; in assay [5] it was -0.036; in assay [6], -0.004. The log2 fold change is 0.018 in assay [7], -0.012 in [8], -0.018 in assay [9] and -0.039 in assay [10].
Take HOOK3 (UniProt Q86VS8): the log2 fold change in [1] is -0.074; in assay [2] it was -0.108; in assay [3] it was 0.001; in [4], 0.036; in [5] it was 0.07; in assay [6], 0.014. In addition, the log2 fold change was -0.006 in [7], 0.018 in [8], 0.032 in [9] and -0.021 in [10].
With GATA1 (UniProt P15976), the log2 fold change was -0.023 in assay [1]; 0.001 in assay [2]; -0.05 in assay [3]; -0.034 in assay [4]; 0.02 in assay [5]; 0.07 in assay [6]. Besides, the log2 fold change in assay [7] was 0.014; in assay [8], -0.087; in [9], 0.008; in assay [10], -0.021.
In the case of HNRNPH2 (UniProt P55795), the log2 fold change is 0.003 in assay [1]; 0.033 in assay [2]; 0.079 in assay [3]; 0.001 in assay [4]; 0.058 in [5]; -0.231 in assay [6]. Moreover, the log2 fold change is 0.02 in assay [7], -0.079 in assay [8], 0.057 in assay [9] and -0.021 in [10].
For HNRNPH1 (UniProt P31943), the log2 fold change was 0.069 in [1]; 0 in assay [2]; 0.091 in assay [3]; 0.048 in assay [4]; 0.028 in [5]; -0.192 in [6]. Moreover, the log2 fold change in assay [7] was -0.015; in assay [8], 0.068; in assay [9] it was 0.046; in assay [10] it was -0.135.
Take GTF2E2 (UniProt P29084): the log2 fold change is -0.014 in [1]; 0.034 in [2]; 0.027 in assay [3]; -0.03 in [4]; -0.027 in [5]; 0 in assay [6]. Further, the log2 fold change in [7] was 0.009; in assay [8], -0.056; in [9], 0.022; in assay [10], 0.031.
As to HECTD1 (UniProt Q9ULT8), the log2 fold change is -0.039 in assay [1]; 0.091 in assay [2]; 0.023 in assay [3]; 0.047 in assay [4]; 0.087 in [5]; -0.04 in assay [6]. Besides, the log2 fold change is -0.016 in [7], -0.132 in assay [8], 0.096 in [9] and 0.02 in assay [10].
On to GNG5 (UniProt P63218), for which the log2 fold change in [1] is 0.082; in assay [2], 0.086; in assay [3] it was -0.016; in [4] it was 0.065; in assay [5] it was -0.146; in assay [6], -0.022. Further, the log2 fold change in [7] was 0.224; in assay [8], 0.079; in assay [9] it was -0.006; in assay [10], -0.087.
